The record followed here is PubChem BioAssay.

Unmarked numbers belong to inactive results. Activity calls are given as the source filed them. Unless noted, no stated cut-off is given here; in the data, active means inhibition above about 25%; inactive means the rest.

Test [1] addresses Nuclear receptor coactivator 1 (Homo sapiens) (UniProt Q15788). Description: NCOA1 GAL4-fusion reporter inhibition – cell-based, luminescence, quadruplicate, confirmation (AID 588820;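 active means mean inhibition above 46.68%, the untreated control wells mean plus 3 SD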;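 further: 0% = DMSO wells and 100% = gossypol 36 µM treated wells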). The settings on record: HEK293 GAL4-SRC1 luciferase reporter, at 3.6 µM, active compounds read high.
Test [2] can be described thus: repression of VP16-driven luciferase reporter – cell-based, luminescence, high throughput, counter-screen for SRC1 inhibitor project (AID 588824). The settings on record: cell-based VP16 transactivation luciferase luminescence; at 3.6 µM; active compounds read high.

Sequence of Nuclear receptor coactivator 1 (Homo sapiens) (Q15788 whole entry, looked up, the tested form may be a part): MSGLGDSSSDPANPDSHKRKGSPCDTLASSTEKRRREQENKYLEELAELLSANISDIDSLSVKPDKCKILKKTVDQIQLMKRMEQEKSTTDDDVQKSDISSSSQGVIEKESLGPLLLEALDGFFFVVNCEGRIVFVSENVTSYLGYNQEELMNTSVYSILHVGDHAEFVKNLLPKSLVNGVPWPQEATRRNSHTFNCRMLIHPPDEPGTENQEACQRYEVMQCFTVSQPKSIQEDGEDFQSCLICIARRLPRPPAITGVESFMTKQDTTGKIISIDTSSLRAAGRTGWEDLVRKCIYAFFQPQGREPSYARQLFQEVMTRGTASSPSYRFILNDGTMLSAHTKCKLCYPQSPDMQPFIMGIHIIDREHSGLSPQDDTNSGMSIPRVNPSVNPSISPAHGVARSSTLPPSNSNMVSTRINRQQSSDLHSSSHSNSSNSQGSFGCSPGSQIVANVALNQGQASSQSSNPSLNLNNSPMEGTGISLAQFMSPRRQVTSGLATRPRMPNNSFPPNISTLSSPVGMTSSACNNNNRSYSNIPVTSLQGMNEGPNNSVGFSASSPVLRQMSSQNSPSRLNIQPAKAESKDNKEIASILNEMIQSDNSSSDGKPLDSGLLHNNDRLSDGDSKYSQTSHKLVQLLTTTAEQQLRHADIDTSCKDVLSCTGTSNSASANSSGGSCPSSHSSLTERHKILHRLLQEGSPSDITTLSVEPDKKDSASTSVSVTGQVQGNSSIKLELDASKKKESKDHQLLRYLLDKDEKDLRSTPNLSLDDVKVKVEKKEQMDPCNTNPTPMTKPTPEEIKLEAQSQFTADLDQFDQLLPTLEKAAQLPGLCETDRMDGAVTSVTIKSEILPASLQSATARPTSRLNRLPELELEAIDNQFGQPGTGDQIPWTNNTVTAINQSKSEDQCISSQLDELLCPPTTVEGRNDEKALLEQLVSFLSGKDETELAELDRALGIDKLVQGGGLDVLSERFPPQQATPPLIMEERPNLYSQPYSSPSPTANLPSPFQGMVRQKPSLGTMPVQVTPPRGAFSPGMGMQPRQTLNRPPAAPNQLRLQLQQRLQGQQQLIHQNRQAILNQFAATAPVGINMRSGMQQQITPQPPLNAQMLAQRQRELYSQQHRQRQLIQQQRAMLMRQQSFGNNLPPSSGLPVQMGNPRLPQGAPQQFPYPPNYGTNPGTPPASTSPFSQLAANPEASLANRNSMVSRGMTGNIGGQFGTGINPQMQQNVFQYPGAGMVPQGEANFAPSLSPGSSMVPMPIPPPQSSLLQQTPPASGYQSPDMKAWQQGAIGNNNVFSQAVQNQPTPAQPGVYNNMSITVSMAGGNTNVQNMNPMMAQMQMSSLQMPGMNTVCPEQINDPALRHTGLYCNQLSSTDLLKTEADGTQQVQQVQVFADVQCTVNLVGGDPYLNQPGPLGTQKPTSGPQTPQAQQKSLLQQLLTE

Consider `O=C(CN1C(=O)COc2ccccc21)Nc1ccccc1F`, for which the inhibition in test [1] was -26%; in test [2], 1.99%.

Take `Cc1cnc(C(=O)Nc2cccc3cccnc23)cn1`: the inhibition is -34.4% in test [1] and -21.9% in test [2].

Turning to `O=C(Nc1cccc(Br)c1)c1cc(S(=O)(=O)N2CCOCC2)cs1`, the inhibition in test [1] was -2.57%; in test [2], -2.73%.

`CCN(c1ccccc1)S(=O)(=O)c1cc(C(=O)Nc2ccc(Br)cc2)ccc1F`: the values for the inhibition in test [1] and in test [2] were 16.9% and 23.2%, respectively.

With `CCN1CCN(S(=O)(=O)c2cc(OCC(=O)NC3CCCCC3)c(C)cc2Cl)CC1`, the inhibition in test [1] is -7.06%; in test [2], 31.1% (active).

Take `COc1ccc2cc(/C=N/NC(=O)c3ccc(CN(c4ccc(C)c(C)c4)S(C)(=O)=O)cc3)c(Cl)nc2c1`: the results for the inhibition in test [1] and in test [2] were -4.08% and 20.7%, respectively.

In the case of `COc1ccccc1/C=N/NC(=O)CN(C1=NS(=O)(=O)c2ccccc21)c1ccccc1`, the figures for the inhibition in test [1] and in test [2] were -2.78% and 0.92%, respectively.

Consider `COc1ccc(Nc2cc(C)nc(NCc3ccccc3)n2)cc1`, for which the inhibition in test [1] is 12.3%; in test [2], 23.2%.

Take `Cc1ccc(C(C(=O)NCc2ccccc2)N(Cc2cccs2)C(=O)c2ccc3c(c2)OCCO3)cc1` (configuration not stated): the inhibition is -21.8% in test [1] and -1.97% in test [2].

For the compound `CC(C)N1C(=O)c2ccccc2N(Cc2ccccc2)S1(=O)=O`, the inhibition is -4.94% in test [1] and 1.81% in test [2].

As to `CC(NC(=O)CSc1nc2ccccc2n1C)c1ccccc1` (configuration not stated), the inhibition in test [1] is 0.06%; in test [2], -11.7%.

As to `CC(Oc1ccc(F)cc1)C(=O)Nc1cc(S(=O)(=O)N2CCCCC2)ccc1N1CCOCC1` (configuration not stated), the figures for the inhibition in test [1] and in test [2] were -3.38% and 6%, respectively.

`COc1cc(NC(=O)c2cc3cccc(OC)c3o2)cc(C(=O)Nc2cccc(C(F)(F)F)c2)c1`: the inhibition in test [1] was -23.9%; in test [2] it was 18.4%.

With `CCc1ccc(CNC(=O)C2CCCN(S(=O)(=O)N(CC)c3ccccc3)C2)cc1` (configuration not stated), the inhibition is -39.2% in test [1] and -3.99% in test [2].

`CN1c2ccccc2C2(C)CCCC3=Cc4cccc([N+](=O)[O-])c4OC312` (configuration not stated): the inhibition was -8.43% in test [1] and 11.1% in test [2].

Turning to `Cc1cc(C)n(-c2ccc(C(=O)Nc3ccc(C)c(S(=O)(=O)N4CCOCC4)c3)cc2)n1`, the inhibition was 0.36% in test [1] and -1.58% in test [2].

Regarding `CCOC(=O)C(Cc1c(F)cccc1Cl)c1ccno1` (configuration not stated), the inhibition in test [1] was -2.31%; in test [2] it was -14.2%.

In the case of `CCc1nnc(SCc2ccc(C(=O)OC)o2)n1N`, the inhibition in test [1] is -6.33%; in test [2], 4.87%.

In the case of `Cc1ccccc1C(=O)/C(C#N)=N/Nc1c(C)n(C)n(-c2ccccc2)c1=O`, the values for the inhibition in test [1] and in test [2] were 34.3% and 21.1%, respectively.

Consider `COC(=O)C1CCCCN1C(=O)c1cc(COc2cccc3cnccc23)on1` (configuration not stated), for which the results for the inhibition in test [1] and in test [2] were 30.8% and 43.3% (active), respectively.

Turning to `CCOC(=O)N1CCN(CC(=O)Nc2ccc(F)c(F)c2)CC1`, the results for the inhibition in test [1] and in test [2] were -18.7% and -4%, respectively.

On to `Cc1cccc(C(C)C)c1-n1nnnc1-c1ccccc1`, for which the figures for the inhibition in test [1] and in test [2] were -4.66% and 13.5%, respectively.

As to `CC(=O)c1cccc(NC(=O)c2ccc(CN3CCc4ccccc4C3)cc2)c1`, the results for the inhibition in test [1] and in test [2] were -1.99% and 9.39%, respectively.

Regarding `COc1ccccc1OCCC(=O)OCC(=O)NC(C)c1ccccc1` (configuration not stated), the inhibition in test [1] was -8.57%; in test [2], -18.5%.

Turning to `CCN1CCN(c2ccc(S(=O)(=O)N3CCOCC3)cc2NC(=O)c2cc(Cl)nc3ccccc23)CC1`, the inhibition in test [1] was -18.2%; in test [2] it was 1.55%.

For `O=C(CS(=O)c1ccc(F)cc1)N1CCOCC1` (configuration not stated), the figures for the inhibition in test [1] and in test [2] were -1.56% and -3.56%, respectively.

In the case of `O=C(c1cc(COc2c(F)cccc2F)on1)N1CCC(c2ccncc2)CC1`, the inhibition is -8.98% in test [1] and 19.7% in test [2].

Take `CC(=O)c1c(C)n(-c2ccc(C)cc2)c2ccc(O)cc12`: the inhibition in test [1] was 35%; in test [2] it was 19.8%.

With `O=C(NCC[C@@H]1C[C@@H]2C=C[C@H]1C2)c1cc(COc2ccc(F)cc2F)on1`, the values for the inhibition in test [1] and in test [2] were -4.95% and 1.83%, respectively.

Regarding `Cc1c(C(=O)NCC2COc3ccccc3O2)oc2ccc(S(=O)(=O)N3CCOCC3)cc12` (configuration not stated), the inhibition in test [1] was -7.47%; in test [2] it was 15.8%.

In the case of `COC(=O)c1ccc(C(=O)N2CCCC(Nc3ccc(F)c(F)c3)C2)cc1` (configuration not stated), the inhibition is -59.6% in test [1] and -10.7% in test [2].

With `Cc1ccccc1CN1CCN(C(=O)CC(C)C)CC1`, the inhibition in test [1] was -18.4%; in test [2] it was -7.73%.

On to `Cc1ccc(S(=O)(=O)Nc2c(NC3CCCCC3)c3ccccc3oc2=O)c(C)c1`, for which the inhibition in test [1] was 15.7%; in test [2], 13.5%.

As to `Cc1c(C(=O)N/N=C/C(C)C)[nH]c2ccc([N+](=O)[O-])cc12`, the values for the inhibition in test [1] and in test [2] were 17.2% and 14.8%, respectively.

Take `C/C(=N\N=C1\NC(=O)C(CC(=O)O)S1)c1ccccn1` (configuration not stated): the inhibition in test [1] is -1.33%; in test [2] it was -8.7%.

Take `Cc1ccc(Oc2ccccc2NC(=O)CSCC(=O)Nc2cc(C)on2)cc1`: the inhibition was 1.59% in test [1] and 16.1% in test [2].

With `Cc1sc2ncnc(N3CCC(C(=O)N(C)CC(=O)Nc4ccccc4Br)CC3)c2c1C`, the values for the inhibition in test [1] and in test [2] were 5.26% and 13.3%, respectively.

For `COc1ccc(CN2CCN(C(=O)CCC(=O)Nc3nnc(C(F)(F)F)s3)CC2)cc1F`, the results for the inhibition in test [1] and in test [2] were -1.74% and -4.2%, respectively.

Consider `Cc1cc(Br)cn2c(Cc3ccsc3)c(-c3ccc(F)cc3)nc12`, for which the values for the inhibition in test [1] and in test [2] were 6.68% and -0.27%, respectively.

Regarding `Fc1cccc(Cl)c1Cn1nnc2c(NCc3ccncc3)ncnc21`, the figures for the inhibition in test [1] and in test [2] were -0.7% and 4.51%, respectively.

As to `CC1=C(C(=O)Nc2ccccc2C(=O)NCc2ccccc2)SCCO1`, the figures for the inhibition in test [1] and in test [2] were -7.53% and -4.09%, respectively.

In the case of `CCN(CC)S(=O)(=O)c1cc(NC(=O)C2CCN(c3ncnc4sc(C)c(C)c34)CC2)ccc1Cl`, the inhibition in test [1] is 3.49%; in test [2], 34.4% (active).

As for `Cc1cccc(C)c1NC(=O)CN(C)CC(=O)Nc1ccc(F)c(Cl)c1`, the inhibition in test [1] is 4.35%; in test [2], 11.2%.

For the compound `Cc1ccc(S(=O)(=O)NCCC2=CCCCC2)cc1`, the inhibition in test [1] was -5.59%; in test [2] it was 7%.

Consider `CN(C)C(=O)c1ccc(-c2n[nH]c(=O)c3ccccc23)cc1`, for which the inhibition in test [1] was 34.3%; in test [2], 18.3%.

With `CC(C)(C)c1ccc(CC(=O)N2CCC2(C)C(=O)Nc2ccc(F)cc2F)cc1` (configuration not stated), the inhibition is 1.73% in test [1] and 14.4% in test [2].

As to `COc1ccc(-c2n[nH]c(=S)n2-c2ccc(C)cc2)cc1`, the inhibition is -68.5% in test [1] and -40% in test [2].

On to `COc1ccc(C2c3cc(OC)c(OC)cc3CCN2S(C)(=O)=O)cc1OC` (configuration not stated), for which the figures for the inhibition in test [1] and in test [2] were 9.85% and 9.73%, respectively.

Consider `COc1ccccc1CNC(=O)Cn1nnnc1CN(C)C(C)C`, for which the inhibition was -0.61% in test [1] and 9.79% in test [2].

For `C=CCn1c(SCC(=O)Nc2ccccc2F)nc2ccccc2c1=O`, the inhibition in test [1] was 2.78%; in test [2] it was -1.24%.

With `Cc1cc2c(NCc3ccccc3)ncnc2s1`, the inhibition in test [1] was 5%; in test [2] it was 18.8%.

Regarding `CCOC(=O)Cc1csc(SCC(=O)c2c(N)n(CC(C)C)c(=O)n(C)c2=O)n1`, the figures for the inhibition in test [1] and in test [2] were -7.3% and 26.3% (active), respectively.

On to `COc1ccc(O)c(C2(O)C(=O)c3ccccc3C2=O)c1`, for which the inhibition was -5.99% in test [1] and 3.91% in test [2].

Consider `O=C(C[C@H]1C[C@H](C(=O)N2CCOCC2)[C@@]2(CCC3CCCC3)c3[nH]c4ccc(Cl)cc4c3CCN2C1=O)NCCCn1ccnc1`, for which the inhibition in test [1] is -4.01%; in test [2], 2.48%.

On to `COc1ccc(-n2cc(-c3ccccc3)c3c(N4CCOCC4)ncnc32)cc1`, for which the inhibition was -50.7% in test [1] and -1.14% in test [2].

For the compound `CC(NC(=O)COC(=O)c1cccs1)c1ccccc1` (configuration not stated), the inhibition is 15.5% in test [1] and 13.6% in test [2].

For the compound `CCN(C(=O)c1ccc(S(=O)(=O)N2CCC(C)CC2)cc1)C1CCS(=O)(=O)C1` (configuration not stated), the inhibition in test [1] was -0.29%; in test [2] it was 2.08%.

Consider `O=C(CSc1nc2ccccc2[nH]1)Nc1cccc(S(=O)(=O)N2CCOCC2)c1`, for which the inhibition was 3.06% in test [1] and -4.53% in test [2].

For `CC1CCc2c(sc3ncnc(N4CCOCC4)c23)C1` (configuration not stated), the inhibition in test [1] was 40%; in test [2], 26.6% (active).

As for `COc1cccc(NC(=O)CN(C)CC(=O)Nc2ccc(Cl)cc2[N+](=O)[O-])c1`, the inhibition in test [1] is 26.6%; in test [2] it was 14.7%.

Turning to `CN(Cc1ccc(OC(F)F)cc1)C(=O)c1cccc(S(=O)(=O)N2CCN(Cc3ccccc3)CC2)c1`, the inhibition in test [1] is -14%; in test [2] it was 35% (active).

Regarding `CCOC(=O)N1CCc2c(sc(NC(=O)CN3CCOCC3)c2C(=O)Nc2ccccc2)C1`, the values for the inhibition in test [1] and in test [2] were -17.7% and -5.16%, respectively.

Regarding `CN1CCc2c(OCc3ccc(F)cc3)cccc2C1=O`, the results for the inhibition in test [1] and in test [2] were -8.74% and -7.17%, respectively.

Take `COc1cc(C)c(/C=C(\C#N)C(=O)Nc2ccc(C)cc2)cc1C(C)C`: the results for the inhibition in test [1] and in test [2] were -24% and 0.73%, respectively.

Consider `COc1ccc(N2CCN(C(=O)c3ccc(CS(=O)c4cccc(C)c4)o3)CC2)cc1` (configuration not stated), for which the inhibition is -16.2% in test [1] and -2.71% in test [2].

Regarding `Cc1ccc(C2C3=C(CC(C)(C)CC3=O)OC3=C2C(=O)CC(C)(C)C3)cc1`, the inhibition in test [1] was 0%; in test [2] it was 3.31%.

For the compound `CCOc1cc(C(=S)N2CCCCC2)ccc1OCC(=O)NCc1ccccc1`, the inhibition is -15.9% in test [1] and -12.5% in test [2].

For `CCN(CC(=O)Nc1c(F)cccc1F)C(=O)Cc1csc(-c2ccccc2)n1`, the inhibition in test [1] was -10.5%; in test [2] it was -7.28%.

With `Cc1ccc(Cc2c(-c3ccco3)nc3c4ccccc4ccn23)cc1`, the inhibition in test [1] is -81.9%; in test [2], -34.6%.

Take `Nc1c(C(=O)c2ccccc2)sc2nsc(SCCN3CCCC3)c12`: the inhibition in test [1] was -0.71%; in test [2], -2.2%.

Regarding `CC(C)C(=O)N1CCN(c2ccc(NC(=O)c3ccc4c(c3)OCCO4)cc2Cl)CC1`, the figures for the inhibition in test [1] and in test [2] were -52.5% and -6.57%, respectively.
